Results reported in PubChem BioAssay (EPA / NIEHS).
Records with an inconclusive call do not appear. Activity calls are given as the source filed them. Rule for the calls, unless noted: active = hit-call score of the fitted dose curve at least 0.9, where 1 is the maximum; inactive = score below 0.9.

Legend:
[1] = read-out: Interleukin-1 alpha (IL1a), IL1A (gene 3552); assay: BSK_LPS_IL1a: BioMAP Diversity Plus: LPS Assay for Interleukin-1 alpha (IL1a) Biomarker Activity (AID 2283080); conditions: primary human HUVEC with PBMC; actives raise or lower the signal
Procedure, shortened: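 Human umbilical vein endothelial cells co-cultured with peripheral blood mononuclear cells were LPS-stimulated and exposed to test chemicals for 24 h. IL-1 alpha was quantified by ELISA, with bidirectional curve fitting against DMSO as the negative control and baseline.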

[2] = read-out: Monocyte Chemoattractant Protein-1 (MCP1), CCL2 (gene 6347); assay: BSK_LPS_MCP1: BioMAP Diversity Plus: LPS Assay for Monocyte Chemoattractant Protein-1 (MCP1) Biomarker Activity (AID 2283081); conditions: primary human HUVEC with PBMC; actives raise or lower the signal;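 for AC50: secreted MCP-1 protein quantified by ELISA in culture supernatant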
Procedure, shortened: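 HUVEC plus PBMC co-culture (human primary cells, LPS system) exposed to test chemical for 24 h; MCP-1 measured by ELISA. Bidirectional curve fitting against DMSO baseline; parallel SRB total-protein staining flags overt cytotoxicity.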

[3] = BSK_LPS_PGE2: BioMAP Diversity Plus: LPS Assay for Prostaglandin E2 (PGE2) Biomarker Activity (AID 2283082); conditions: primary human HUVEC with PBMC; actives raise or lower the signal;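 for AC50: secreted prostaglandin E2 measured by ELISA in LPS-stimulated co-culture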
Procedure, shortened: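 HUVEC plus PBMC co-culture stimulated with LPS; secreted PGE2 quantified by ELISA 24 h after chemical dosing. Activity fitted bidirectionally against DMSO as negative control and baseline; parallel SRB total-protein staining served as cytotoxicity check.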

[4] = read-out: Macrophage colony-stimulating factor (MCSF), CSF1 (gene 1435); assay: BSK_LPS_MCSF: BioMAP Diversity Plus: LPS Assay for Macrophage colony-stimulating factor (MCSF) Biomarker Activity (AID 2283083); conditions: primary human HUVEC with PBMC; actives raise or lower the signal
Procedure, shortened: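 Human umbilical vein endothelial cells co-cultured with peripheral blood mononuclear cells were exposed to compound for 24 h. M-CSF levels were measured by ELISA, and bidirectional curve fitting used DMSO as the negative control and baseline.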

[5] = read-out: Tissue Factor, F3 (gene 2152); assay: BSK_LPS_TissueFactor: BioMAP Diversity Plus: LPS Assay for Tissue Factor Biomarker Activity (AID 2283084); conditions: primary human HUVEC with PBMC; actives raise or lower the signal
Procedure, shortened: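 Human umbilical vein endothelial cells co-cultured with peripheral blood mononuclear cells were dosed and stimulated with LPS. Cell-surface CD142 was quantified by ELISA at 24 h. Activity was fitted bidirectionally against DMSO baseline.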

[6] = read-out: Tumor necrosis factor (Homo sapiens) (UniProt P01375); assay: BSK_LPS_TNFa: BioMAP Diversity Plus: LPS Assay for Tumour Necrosis Factor alpha (TNFa) Biomarker Activity (AID 2283085); conditions: primary human HUVEC with PBMC; actives raise or lower the signal
Procedure, shortened: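 Human umbilical vein endothelial cells co-cultured with PBMC were exposed to test chemical and TNFa measured by ELISA 24 h after dosing. Bidirectional curve fitting was done relative to DMSO as negative control and baseline.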

[7] = read-out: Vascular cell adhesion molecule 1 (VCAM1), VCAM1 (gene 7412); assay: BSK_LPS_VCAM1: BioMAP Diversity Plus: LPS Assay for Vascular cell adhesion molecule 1 (VCAM1) Biomarker Activity (AID 2283086); conditions: primary human HUVEC with PBMC; actives raise or lower the signal
Procedure, shortened: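 Human umbilical vein endothelial cells co-cultured with peripheral blood mononuclear cells under LPS stimulation were exposed to test chemical for 24 h. VCAM-1 levels were then measured by ELISA, with bidirectional curve fitting relative to DMSO as negative control and baseline.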

CD38, CD38 (gene 952) = assay: BSK_SAg_CD38: BioMAP Diversity Plus: SAg Assay for CD38 Biomarker Activity (AID 2283087); conditions: primary human HUVEC with PBMC; actives raise or lower the signal
Procedure, shortened: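 Fluorescence ELISA of cell-surface CD38 served as the read-out, with either increase or decrease fitted against DMSO controls. Cells were a human umbilical vein endothelium plus PBMC co-culture under SEB/TSST-1 stimulation, measured 24 h after dosing.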

CD40, CD40 (gene 958) = assay: BSK_SAg_CD40: BioMAP Diversity Plus: SAg Assay for CD40 Biomarker Activity (AID 2283088); conditions: primary human HUVEC with PBMC; actives raise or lower the signal
Procedure, shortened: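 Human umbilical vein endothelial cells co-cultured with PBMC; CD40 levels measured by ELISA with fluorescence read-out 24 h after chemical dosing. Gain or loss of signal fitted bidirectionally against DMSO baseline.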

CD69, CD69 (gene 969) = assay: BSK_SAg_CD69: BioMAP Diversity Plus: SAg Assay for CD69 Biomarker Activity (AID 2283089); conditions: primary human HUVEC with PBMC; actives raise or lower the signal;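 for AC50: cell surface CD69 protein quantified by ELISA with fluorescence detection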
Procedure, shortened: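 Primary human vascular co-culture (umbilical vein endothelium with peripheral blood mononuclear cells) exposed to test chemical for 24 h. CD69 levels quantified by fluorescence ELISA; DMSO served as negative control for bidirectional fitting.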

[8] = read-out: Monocyte Chemoattractant Protein-1 (MCP1), CCL2 (gene 6347); assay: BSK_SAg_MCP1: BioMAP Diversity Plus: SAg Assay for Monocyte Chemoattractant Protein-1 (MCP1) Biomarker Activity (AID 2283090); conditions: primary human HUVEC with PBMC; actives raise or lower the signal
Procedure, shortened: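 MCP-1 levels in the endothelial–PBMC SAg co-culture were quantified by ELISA at 24 h post-dosing; both increases and decreases versus DMSO scored. Cytotoxicity monitored by SRB total protein in parallel cultures.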

[9] = read-out: E-selectin (Homo sapiens) (UniProt P16581); assay: BSK_SAg_Eselectin: BioMAP Diversity Plus: SAg Assay for Eselectin Biomarker Activity (AID 2283091); conditions: primary human HUVEC with PBMC; actives raise or lower the signal
Procedure, shortened: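 HUVEC co-cultured with PBMC, compound dosed then read at 24 h; E-selectin measured by ELISA. Activity fitted bidirectionally against DMSO as negative control and baseline.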

[10] = read-out: Monokine induced gamma interferon (MIG), CXCL9 (gene 4283); assay: BSK_SAg_MIG: BioMAP Diversity Plus: SAg Assay for Monokine induced gamma interferon (MIG) Biomarker Activity (AID 2283092); conditions: primary human HUVEC with PBMC; actives raise or lower the signal
Procedure, shortened: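 Endothelial cells and PBMC were co-cultured, exposed to test chemicals, and sampled 24 h later. MIG was measured by ELISA, and responses were fitted in both directions relative to DMSO.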

[11] = BSK_SAg_PBMCCytotoxicity: PBMC Cytotoxicity Assessment in the BioMAP Diversity Plus: SAg Assay (AID 2283093); conditions: primary human HUVEC with PBMC;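 note: PBMC viability measured as Alamar Blue reduction fluorescence at 546/580 nm; fitted both ways against DMSO so a hit may be loss or gain of signal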;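 for AC50: PBMC superantigen activated with SEB plus TSST-1 one hour after compound addition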
Procedure, shortened: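 Compound added to 75,000 PBMC/well for 1 h; SEB and TSST-1 then added at 20 ng/mL final each; 90 h incubation; Alamar Blue 6 h; read 546/580 nm ex/em. Activity fitted bidirectionally relative to DMSO baseline.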

[12] = read-out: Interleukin-8 (IL8), CXCL8 (gene 3576); assay: BSK_SAg_IL8: BioMAP Diversity Plus: SAg Assay for Interleukin-8 (IL8) Biomarker Activity (AID 2283094); conditions: primary human HUVEC with PBMC; actives raise or lower the signal
Procedure, shortened: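 Human umbilical vein endothelial cells co-cultured with peripheral blood mononuclear cells; IL-8 measured by ELISA 24 h after chemical dosing. Bidirectional concentration-response fitting used DMSO as negative control and activity baseline.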

[13] = BSK_SAg_Proliferation: Cell Proliferation Assessment in the BioMAP Diversity Plus: SAg Assay (AID 2283095); conditions: primary human HUVEC with PBMC;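 note: relative cell number as total protein by SRB absorbance in sub-confluent culture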
Procedure, shortened: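 Human umbilical vein endothelial cells co-cultured with peripheral blood mononuclear cells; total protein measured by sulforhodamine B staining (0.1% SRB after 10% TCA fixation), absorbance at 560 nm, at 96 h. Bidirectional fit against DMSO baseline.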

[14] = BSK_SAg_SRB: Viability Assessment in the BioMAP Diversity Plus: SAg Assay (AID 2283096); conditions: primary human HUVEC with PBMC;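 note: cells read one day after compound addition; hits may be either gain or loss of signal compared with DMSO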
Procedure, shortened: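 Total protein by sulforhodamine B staining, 24 h after dosing, in HUVEC–PBMC co-culture; DMSO-referenced bidirectional fitting.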

[15] = biological target: human CYP19A1, CYP19A1 (gene 1588) (UniProt P11511); assay: NVS_ADME_hCYP19A1: NovaScreen (NVS) CYP450-related Enzyme Activity (ADME) Assay for human CYP19A1 (AID 2283098; active = hit-call score of the fitted dose curve at least 0.9, where 1 is the maximum)
Procedure, shortened: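 Biochem, cell-free; recombinant enzyme + specific substrate; fluorescence intensity at 0.5 h post-dose; 10 uM duplicate primary, conc. series for actives; acetonitrile = negative control/baseline; positive and negative controls on every plate.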

[16] = biological target: human CYP2A6, CYP2A6 (gene 1548) (UniProt P11509); assay: NVS_ADME_hCYP2A6: NovaScreen (NVS) CYP450-related Enzyme Activity (ADME) Assay for human CYP2A6 (AID 2283099; active = hit-call score of the fitted dose curve at least 0.9, where 1 is the maximum)
Procedure, shortened: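 Cell-free fluorescence readout of recombinant human CYP2A6 expressed in insect cells, read 0.5 h after dosing; loss of signal versus acetonitrile negative control. Primary screen in duplicate at 10 uM; actives re-run in concentration-response up to 20 uM.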

[17] = biological target: human CYP1A1, CYP1A1 (gene 1543) (UniProt P04798); assay: NVS_ADME_hCYP1A1: NovaScreen (NVS) CYP450-related Enzyme Activity (ADME) Assay for human CYP1A1 (AID 2283100; active = hit-call score of the fitted dose curve at least 0.9, where 1 is the maximum)
Procedure, shortened: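 Cell-free fluorescence assay of recombinant human CYP1A1 activity with a specific substrate, read 1 h after dosing. Compounds were screened in duplicate at 10 uM, then hits tested in concentration-response up to 20 uM; acetonitrile served as baseline.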

Chain of Tumor necrosis factor (Homo sapiens) (P01375 whole entry, looked up): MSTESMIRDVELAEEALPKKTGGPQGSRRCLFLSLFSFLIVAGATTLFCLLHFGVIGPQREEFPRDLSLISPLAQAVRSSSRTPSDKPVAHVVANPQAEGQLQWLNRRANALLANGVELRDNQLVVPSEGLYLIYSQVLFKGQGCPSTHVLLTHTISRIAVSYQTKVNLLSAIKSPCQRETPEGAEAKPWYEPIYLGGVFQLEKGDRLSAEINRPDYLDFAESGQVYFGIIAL
Chain of E-selectin (Homo sapiens) (P16581 whole entry, looked up): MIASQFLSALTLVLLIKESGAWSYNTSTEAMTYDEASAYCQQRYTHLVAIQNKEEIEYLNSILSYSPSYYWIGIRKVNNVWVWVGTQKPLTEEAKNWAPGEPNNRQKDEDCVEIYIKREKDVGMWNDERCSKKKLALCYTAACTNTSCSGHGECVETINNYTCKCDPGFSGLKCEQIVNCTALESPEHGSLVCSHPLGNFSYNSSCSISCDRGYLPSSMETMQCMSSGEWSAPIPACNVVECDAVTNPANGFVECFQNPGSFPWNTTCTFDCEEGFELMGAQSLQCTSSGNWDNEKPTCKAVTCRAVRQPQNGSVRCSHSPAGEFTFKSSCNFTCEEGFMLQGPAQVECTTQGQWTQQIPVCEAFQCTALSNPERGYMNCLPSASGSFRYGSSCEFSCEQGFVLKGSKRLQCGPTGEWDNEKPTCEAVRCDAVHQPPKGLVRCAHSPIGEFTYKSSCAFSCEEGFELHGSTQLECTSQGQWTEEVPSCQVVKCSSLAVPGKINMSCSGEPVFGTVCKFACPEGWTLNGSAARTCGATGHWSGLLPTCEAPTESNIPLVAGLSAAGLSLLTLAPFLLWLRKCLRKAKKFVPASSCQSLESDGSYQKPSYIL
Chain of human CYP2A6, CYP2A6 (gene 1548) (P11509 whole entry, looked up): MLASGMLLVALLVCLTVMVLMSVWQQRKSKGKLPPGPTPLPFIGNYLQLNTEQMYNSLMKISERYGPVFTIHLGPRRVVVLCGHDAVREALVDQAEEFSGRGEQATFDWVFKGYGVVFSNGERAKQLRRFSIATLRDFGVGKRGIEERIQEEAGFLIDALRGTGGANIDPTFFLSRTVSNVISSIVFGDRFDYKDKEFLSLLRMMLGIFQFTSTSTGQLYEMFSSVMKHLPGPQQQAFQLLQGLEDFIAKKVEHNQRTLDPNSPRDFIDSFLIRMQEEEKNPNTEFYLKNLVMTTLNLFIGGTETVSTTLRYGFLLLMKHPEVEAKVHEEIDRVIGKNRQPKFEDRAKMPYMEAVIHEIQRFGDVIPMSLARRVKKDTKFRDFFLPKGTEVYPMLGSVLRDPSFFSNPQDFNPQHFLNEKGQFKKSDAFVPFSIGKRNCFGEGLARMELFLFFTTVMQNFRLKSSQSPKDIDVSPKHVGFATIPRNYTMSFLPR
Chain of human CYP19A1, CYP19A1 (gene 1588) (P11511 whole entry, looked up): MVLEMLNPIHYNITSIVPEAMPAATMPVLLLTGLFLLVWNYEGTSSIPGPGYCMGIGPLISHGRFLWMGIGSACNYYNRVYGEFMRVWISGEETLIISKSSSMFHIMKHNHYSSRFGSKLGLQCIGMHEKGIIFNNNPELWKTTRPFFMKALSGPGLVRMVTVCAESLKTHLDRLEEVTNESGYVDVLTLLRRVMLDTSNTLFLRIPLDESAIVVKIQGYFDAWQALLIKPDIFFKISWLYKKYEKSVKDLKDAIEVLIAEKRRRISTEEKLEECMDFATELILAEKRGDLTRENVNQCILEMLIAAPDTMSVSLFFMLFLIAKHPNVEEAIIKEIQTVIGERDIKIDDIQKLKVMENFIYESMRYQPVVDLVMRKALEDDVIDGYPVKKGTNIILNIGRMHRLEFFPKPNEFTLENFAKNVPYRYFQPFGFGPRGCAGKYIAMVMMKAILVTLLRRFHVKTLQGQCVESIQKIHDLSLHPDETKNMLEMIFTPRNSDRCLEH
Chain of human CYP1A1, CYP1A1 (gene 1543) (P04798 whole entry, looked up): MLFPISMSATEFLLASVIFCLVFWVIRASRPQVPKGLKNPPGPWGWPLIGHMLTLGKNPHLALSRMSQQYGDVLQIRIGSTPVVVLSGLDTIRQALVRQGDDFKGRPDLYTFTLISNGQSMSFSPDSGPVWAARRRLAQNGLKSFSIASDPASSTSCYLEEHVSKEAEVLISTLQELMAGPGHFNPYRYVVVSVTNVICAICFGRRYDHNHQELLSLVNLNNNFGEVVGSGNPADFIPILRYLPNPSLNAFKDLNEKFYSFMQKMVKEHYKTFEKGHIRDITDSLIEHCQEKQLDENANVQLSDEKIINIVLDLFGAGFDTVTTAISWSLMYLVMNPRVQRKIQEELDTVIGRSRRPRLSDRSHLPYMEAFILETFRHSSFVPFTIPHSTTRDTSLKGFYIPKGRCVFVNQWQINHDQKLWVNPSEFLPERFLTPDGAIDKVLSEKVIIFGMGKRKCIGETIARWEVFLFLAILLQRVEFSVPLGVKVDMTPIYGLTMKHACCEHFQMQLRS

COC(=O)c1ccccc1S(=O)(=O)NC(=O)N(C)c1nc(C)nc(OC)n1
outcome [1]: inactive
outcome [2]: inactive
outcome [3]: inactive
outcome [4]: inactive
outcome [5]: inactive
outcome [6]: inactive
outcome [7]: inactive
outcome (CD38, CD38 (gene 952)): inactive
outcome (CD40, CD40 (gene 958)): inactive
outcome (CD69, CD69 (gene 969)): inactive
outcome [8]: inactive
outcome [9]: inactive
outcome [10]: inactive
outcome [11]: inactive
outcome [12]: inactive
outcome [13]: inactive
outcome [14]: inactive

COP(=S)(OC)Oc1ccc([N+](=O)[O-])cc1
outcome [1]: inactive
outcome [2]: inactive
AC50 [3]: 14.6 µM (active)
AC50 [4]: 15.4 µM (active)
outcome [5]: inactive
outcome [6]: inactive
outcome [7]: inactive
AC50 (CD38, CD38 (gene 952)): 20 µM (active)
AC50 (CD40, CD40 (gene 958)): 13.8 µM (active)
AC50 (CD69, CD69 (gene 969)): 15.5 µM (active)
AC50 [8]: 14.5 µM (active)
AC50 [9]: 30.9 µM (active)
outcome [10]: inactive
AC50 [11]: 11.5 µM (active)
AC50 [12]: 20 µM (active)
AC50 [13]: 21.9 µM (active)
AC50 [14]: 21.7 µM (active)
outcome [15]: inactive
AC50 [16]: 2.85 µM (active)
AC50 [17]: 6.61 µM (active)

COP(=O)(OC)OC=C(Cl)Cl
outcome [1]: inactive
outcome [2]: inactive
outcome [3]: inactive
AC50 [4]: 20 µM (active)
outcome [5]: inactive
AC50 [6]: 4.96 µM (active)
AC50 [7]: 30.1 µM (active)
outcome (CD38, CD38 (gene 952)): inactive
outcome (CD40, CD40 (gene 958)): inactive
outcome (CD69, CD69 (gene 969)): inactive
AC50 [8]: 17.5 µM (active)
AC50 [9]: 28.9 µM (active)
outcome [10]: inactive
outcome [11]: inactive
outcome [12]: inactive
AC50 [13]: 20 µM (active)
outcome [14]: inactive
outcome [15]: inactive

CCOCN(C(=O)CCl)c1c(C)cccc1CC
outcome [1]: inactive
AC50 [2]: 31.2 µM (active)
outcome [3]: inactive
AC50 [4]: 23.9 µM (active)
outcome [5]: inactive
AC50 [6]: 5.13 µM (active)
AC50 [7]: 20 µM (active)
AC50 (CD38, CD38 (gene 952)): 27 µM (active)
outcome (CD40, CD40 (gene 958)): inactive
AC50 (CD69, CD69 (gene 969)): 11.8 µM (active)
AC50 [8]: 36 µM (active)
AC50 [9]: 17.1 µM (active)
outcome [10]: inactive
outcome [11]: inactive
outcome [12]: inactive
AC50 [13]: 27.1 µM (active)
AC50 [14]: 15.9 µM (active)

CN1CSC(=S)N(C)C1
AC50 [1]: 12.8 µM (active)
AC50 [2]: 11.9 µM (active)
AC50 [3]: 3.85 µM (active)
AC50 [4]: 10.8 µM (active)
AC50 [5]: 13.7 µM (active)
AC50 [6]: 8.45 µM (active)
AC50 [7]: 18.3 µM (active)
AC50 (CD38, CD38 (gene 952)): 23.3 µM (active)
AC50 (CD40, CD40 (gene 958)): 20 µM (active)
AC50 (CD69, CD69 (gene 969)): 20 µM (active)
AC50 [8]: 15 µM (active)
AC50 [9]: 19.8 µM (active)
AC50 [10]: 31.6 µM (active)
AC50 [11]: 14.4 µM (active)
AC50 [12]: 20.2 µM (active)
AC50 [13]: 5.99 µM (active)
outcome [14]: inactive
outcome [16]: inactive
